# Reference: the supplement of paper PMC4022240
# ± gives the standard deviation.
# T1: HaloTag-ATRX ADD domain (163-292)
# T1 chain: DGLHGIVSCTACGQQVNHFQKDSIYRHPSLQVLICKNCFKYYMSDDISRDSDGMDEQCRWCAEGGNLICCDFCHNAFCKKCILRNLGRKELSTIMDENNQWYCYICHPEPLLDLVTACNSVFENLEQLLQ
# Key:
# Experiment in all cases: peptide microarray binding signal (635 nm), min-max normalized on array (fraction of array maximum); higher = stronger binding
# Conditions in all cases: peptide region: Unmod H2A variant
# [1] = molecular target: T1, HaloTag-ATRX ADD domain (163-292)
# Outline: (§1)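 An Axon GenePix 4000B scanned the arrays at 635 nm for signal and at 532 nm to catch misprints. Those arrays held histone 13-mer peptide–cellulose conjugates printed in triplicate on nitrocellulose with a Cy3 tracer, blocked overnight at 4°C and probed for 1 h at 4°C with biotin-labelled HaloTag reader fusions (10 nM to 1 μM) plus streptavidin-Alexa Fluor 647 or with rabbit histone antibodies (1:10,000 to 1:2,000) plus anti-rabbit Alexa 647. Each binding signal is a triplicate-spot mean intensity, scaled min-max within its library.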
# [2] = molecular target: HaloTag-ING2 PHD (mouse Ing2 200-280)
# Outline: as §1
# [3] = molecular target: anti-H3K4me3 antibody ab8580
# Outline: as §1
# [4] = molecular target: anti-H3K9me3 antibody ab8898
# Outline: as §1
# [5] = binder concentration: 1:2,000 dilution
# [6] = binder concentration: 1:10,000 dilution
Binder,peptide microarray binding signal ([1]; binder concentration: 50 nM),peptide microarray binding signal ([1]; binder concentration: 500 nM),peptide microarray binding signal ([2]; binder concentration: 10 nM),peptide microarray binding signal ([2]; binder concentration: 100 nM),"peptide microarray binding signal [3, 5]","peptide microarray binding signal [3, 6]","peptide microarray binding signal [4, 5]","peptide microarray binding signal [4, 6]"
KGNYAERVGAGAP [Unmod H2A variant K G N Y A E R V G A G A P],0.0103 ± 0.00041,0.0165 ± 0.00062,0.0105 ± 0.0025,0.034 ± 0.0024,0.00546 ± 0.001,0.00171 ± 6.5e-05,0.00116 ± 9.3e-05,0.00075 ± 2.1e-05
AGLQFPVGRIHRL [Unmod H2A variant A G L Q F P V G R I H R L],0.0361 ± 0.0039,0.0377 ± 0.0043,0.0334 ± 0.0037,0.0514 ± 0.0061,0.00361 ± 0.0021,0.00628 ± 0.00018,0.00281 ± 0.00024,0.00686 ± 0.00042
ILELAGNASRDNK [Unmod H2A variant I L E L A G N A S R D N K],0.0191 ± 0.0013,0.04029 ± 0.00036,0.00734 ± 0.00031,0.0487 ± 0.0018,0.0164 ± 0.0026,0.00354 ± 0.00017,0.00523 ± 0.00098,0.00536 ± 0.0001
ILELAGNAARDNK [Unmod H2A variant I L E L A G N A A R D N K],0.048 ± 0.0046,0.0752 ± 0.011,0.0242 ± 0.0025,0.0721 ± 0.0091,0.0104 ± 0.0051,0.015 ± 0.0031,0.00921 ± 0.0019,0.0132 ± 0.0022
QGGKARAKAKTRS [Unmod H2A variant Q G G K A R A K A K T R S],0.00784 ± 0.00021,0.0153 ± 0.0011,0.00298 ± 0.00012,0.00496 ± 0.00036,0.00125 ± 0.00024,0.000685 ± 7.2e-06,0.000408 ± 1.4e-05,0.000404 ± 4.4e-06
MAAVLEYLTAEIL [Unmod H2A variant M A A V L E Y L T A E I L],0.0107 ± 0.00027,0.00667 ± 0.00052,0.00173 ± 2.1e-05,0.000992 ± 2.8e-05,0.00829 ± 0.0044,0.00217 ± 3.9e-05,0.000529 ± 1.3e-05,0.00075 ± 1.6e-05
LAAVLEYLTAEIL [Unmod H2A variant L A A V L E Y L T A E I L],0.0089 ± 0.00038,0.00462 ± 0.00017,0.00215 ± 4.5e-05,0.00184 ± 0.00015,0.00238 ± 0.0001,0.000913 ± 1.6e-05,0.0003775 ± 3.7e-06,0.00075 ± 7.9e-06
RAKAKTRSSRAGL [Unmod H2A variant R A K A K T R S S R A G L],0.0117 ± 0.00045,0.0611 ± 0.039,0.00531 ± 0.00038,0.0242 ± 0.0082,0.00328 ± 0.00034,0.00165 ± 3.2e-05,0.000966 ± 0.00011,0.0011 ± 1.1e-05
RAKAKSRSSRAGL [Unmod H2A variant R A K A K S R S S R A G L],0.00771 ± 0.00081,0.0133 ± 0.001,0.00615 ± 0.00015,0.0141 ± 0.0012,0.000868 ± 0.00013,0.0012 ± 1.2e-05,0.0004379 ± 4.2e-06,0.00098 ± 1.7e-05
RAKSKSRSSRAGL [Unmod H2A variant R A K S K S R S S R A G L],0.0102 ± 0.0014,0.00576 ± 0.0015,0.00645 ± 0.0004,0.0116 ± 0.0028,0.000472 ± 4.5e-05,0.00165 ± 3.2e-05,0.0005588 ± 5.2e-06,0.00127 ± 2.5e-05
KGNYSERVGAGAP [Unmod H2A variant K G N Y S E R V G A G A P],0.019 ± 0.0052,0.0303 ± 0.012,0.00692 ± 0.0004,0.0104 ± 0.0025,0.00799 ± 0.00061,0.00223 ± 0.00022,0.00116 ± 9.9e-05,0.00115 ± 5.3e-05
RSSRAGLQFPVGR [Unmod H2A variant R S S R A G L Q F P V G R],0.0275 ± 0.0053,0.0768 ± 0.0024,0.0177 ± 0.0021,0.0277 ± 0.0034,0.00311 ± 0.00055,0.00148 ± 3.8e-05,0.0008004 ± 6.8e-06,0.0011 ± 2.2e-05
DNKKTRIIPRHLQ [Unmod H2A variant D N K K T R I I P R H L Q],0.0223 ± 0.0044,0.0112 ± 0.0059,0.00245 ± 9.1e-05,0.0078 ± 0.0012,0.000472 ± 9.6e-05,0.00183 ± 0.00033,0.000317 ± 2.5e-05,0.000923 ± 7.7e-05
GNASRDNKKTRII [Unmod H2A variant G N A S R D N K K T R I I],0.0142 ± 0.00075,0.00895 ± 0.0037,0.0031 ± 0.00011,0.00673 ± 0.00046,0.000396 ± 2.5e-05,0.0012 ± 4.3e-05,0.000272 ± 4.9e-06,0.00075 ± 7.9e-06
YLTAEILELAGNA [Unmod H2A variant Y L T A E I L E L A G N A],0.0171 ± 0.0047,0.00443 ± 0.0022,0.00203 ± 0.00013,0.00149 ± 4.1e-05,0.000717 ± 0.00017,0.00126,0.000664 ± 3.6e-05,0.00196 ± 0.00018
GNAARDNKKTRII [Unmod H2A variant G N A A R D N K K T R I I],0.0155 ± 0.0014,0.0214 ± 0.0004,0.003223 ± 1.8e-05,0.0051 ± 0.00053,0.00162 ± 0.0002,0.000799 ± 8.3e-06,0.000362 ± 6.3e-06,0.000577 ± 6.2e-06
AGLQFPVGRVHRL [Unmod H2A variant A G L Q F P V G R V H R L],0.0745 ± 0.019,0.0998 ± 0.058,0.0252 ± 0.0093,0.0507 ± 0.015,0.00176 ± 0.00047,0.00793 ± 0.00092,0.00307 ± 0.00038,0.00542 ± 0.00044
GAGAPVYMAAVLE [Unmod H2A variant G A G A P V Y M A A V L E],0.0137 ± 0.00082,0.0173 ± 0.0023,0.0083 ± 0.0011,0.0205 ± 0.0014,0.00425 ± 0.00061,0.0016 ± 0.00012,0.000846 ± 4.3e-05,0.00144 ± 3.7e-05
KGNYAERIGAGAP [Unmod H2A variant K G N Y A E R I G A G A P],0.0345 ± 0.0048,0.0994 ± 0.0054,0.0206 ± 0.00047,0.0279 ± 0.0038,0.00668 ± 0.0046,0.00953 ± 0.0009,0.005421 ± 1.8e-05,0.00611 ± 0.0016
GAGAPVYLAAVLE [Unmod H2A variant G A G A P V Y L A A V L E],0.0133 ± 0.00042,0.00505 ± 0.0014,0.0031 ± 0.00049,0.0137 ± 0.00099,0.000189 ± 8.9e-06,0.0016 ± 2.7e-05,0.000423 ± 1.1e-05,0.00104 ± 2.8e-05
